For 7 compounds, Potency and outcome results are on record in PubChem BioAssay (Tox21).

Values joined by “and” are separate entries in the source; they are usually repeats but may differ in a detail not shown here. Identical values can stand only once. Records with an inconclusive call do not appear. Some compounds were tested as several samples or in several runs, with calls that do not always agree. Active and inactive are the calls of the source. Unless noted, the call rests on the fitted dose curve; in most records, active means well fitted curve in the direction sought with a large enough effect in the repeat runs; inconclusive means weak or mixed curves; inactive means no such curve, though single readings can be large; an effect the other way counts as inactive or inconclusive.

Assay [1] can be described thus: qHTS assay to test for compound auto fluorescence at 535 nm (green) in HEK293 cells (AID 720680).
Assay [2] is described as follows: qHTS assay to test for compound auto fluorescence at 460 nm (blue) in HEK293 cell free culture (AID 720681). An outline of the steps: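 Compounds were added to cell-free DMEM with 10% FBS and fluorescence read directly. The blue channel used 405 nm excitation and 460 nm emission, with triamterene as the reference fluorophore.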
For orientation: In qHTS, concentration-response curves come from the screen itself.

A short description of assay [3]: qHTS assay to test for compound auto fluorescence at 535 nm (green) in HEK293 cell free culture (AID 720682). The method in brief:
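Measurement is a direct plate read of green fluorescence (485 nm in, 535 nm out) after compound addition to serum-supplemented DMEM lacking cells, with fluorescein used to express intensities.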

The nature of assay [4]: qHTS assay to test for compound auto fluorescence at 590 nm (red) in HEK293 cell free culture (AID 720683). An outline of the steps: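 Cell-free wells of DMEM with 10% FBS received compound, and intrinsic fluorescence was read at excitation/emission 540/590 nm. Values expressed as equivalence to Rose Bengal sodium.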
Assay [5] can be described thus: qHTS assay to test for compound auto fluorescence at 590 nm (red) in HepG2 cell free culture (AID 720684). An outline of the steps:
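Rose Bengal sodium served as the reference for red signal. Test compounds were dispensed into serum-containing MEM (10% FBS) without cells, and plates were read at 540/590 nm.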

Assay [6] in a line: qHTS assay to test for compound auto fluorescence at 460 nm (blue) in HepG2 cell free culture (AID 720685). The method in brief: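 Cell-free plates of MEM plus 10% FBS received 23 nL compound or DMSO vehicle; blue-channel (405/460 nm) intensity scored against triamterene as reference fluorophore.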
Assay [7] is described as follows: qHTS assay to test for compound auto fluorescence at 535 nm (green) in HepG2 cell free culture (AID 720686).
The target of assay [8] is Glucocorticoid receptor (Homo sapiens) (UniProt P04150). Put plainly: qHTS assay to identify small molecule agonists of the glucocorticoid receptor (GR) signaling pathway (AID 720691; active means well fitted activation curve with a large enough effect in the signal ratio in the repeat runs, not every such curve was filed as active; the % refers to the signal ratio; further: potency means the concentration at half of the fitted maximal effect). The method in brief:
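A HeLa cervical cancer line expressing GR and a glucocorticoid response element-driven beta-lactamase gene is treated with compounds for 18 h; LiveBLAzer B/G FRET substrate is then applied and fluorescence read.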

Assay [9] is described as follows: qHTS assay to identify small molecule antagonists of the glucocorticoid receptor (GR) signaling pathway - cell viability counter screen (AID 720693). Further: nearly all actives have a fitted effect of over 55% in size. Further: potency means the concentration at half of the fitted maximal effect.
The nature of assay [10]: qHTS assay for identifying genotoxic compounds that show differential cytotoxicity against isogenic chicken DT40 cell lines with known DNA damage response pathways - wild type cell line (AID 743012). Further: nearly all actives have a fitted effect of over 60% in size. Further: potency means the concentration at half of the fitted maximal effect. The method in brief:
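300 wt DT40 cells/well; cpd (DMSO) pintool-transferred after ~0.5 h at 37 C/5% CO2; 40 h incubation; CellTiter-Glo added, 30 min RT; luminescence read.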

The nature of assay [11]: qHTS assay for identifying genotoxic compounds that show differential cytotoxicity against isogenic chicken DT40 cell lines with known DNA damage response pathways - Rev3 mutant cell line (AID 743014). Further: nearly all actives have a fitted effect of over 55% in size. Further: potency means the concentration at half of the fitted maximal effect.
Assay [12] is described as follows: qHTS assay for identifying genotoxic compounds that show differential cytotoxicity against isogenic chicken DT40 cell lines with known DNA damage response pathways - Rad54/Ku70 mutant cell line (AID 743015). Further: nearly all actives have a fitted effect of over 60% in size. Further: potency means the concentration at half of the fitted maximal effect.
The nature of assay [13]: qHTS assay to identify small molecule antagonists of the androgen receptor (AR) signaling pathway - cell viability counter screen (AID 743033; further: nearly all actives have a fitted effect of over 45% in size; further: potency means the concentration at half of the fitted maximal effect).
The nature of assay [14]: qHTS assay to identify small molecule antagonists of the thyroid receptor (TR) signaling pathway - cell viability counter screen (AID 743064). Further: nearly all actives have a fitted effect of over 50% in size. Further: potency means the concentration at half of the fitted maximal effect. The method in brief: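 Compounds were tested on GH3.TRE-Luc cells in the presence of T3 at 1 nM final. Following 23.5 h at 37 °C, cell viability was quantified by CellTiter-Fluor.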
A short description of assay [15]: qHTS assay to test for compound auto fluorescence at 460 nm (blue) in HepG2 cells (AID 720687). The method in brief:
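HepG2 cells in MEM with 10% FBS, attached overnight at 37 C, were exposed to compound or DMSO for 1 hr at 37 C, 5% CO2. Blue fluorescence was read at 405/460 nm, with triamterene as reference fluorophore.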

Assay [16] deals with Androgen receptor (Homo sapiens) (UniProt P10275). Put plainly: qHTS assay to identify small molecule antagonists of the androgen receptor (AR) signaling pathway (AID 743035; active means well fitted inhibition curve with a large enough effect in the signal ratio in the repeat runs, not every such curve was filed as active; the % refers to the signal ratio; further: potency means the concentration at half of the fitted maximal effect). The method in brief:
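In this cell-based reporter screen, compounds were tested in concentration series against R1881-activated HEK293 cells expressing beta-lactamase under UAS control; after 16 h at 37C, FRET substrate was added and fluorescence read 2 h later.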

Assay [17] in a line: qHTS assay to identify small molecule antagonists of the androgen receptor (AR) signaling pathway using the MDA cell line - cell viability counter screen (AID 743041; further: nearly all actives have a fitted effect of over 45% in size; further: potency means the concentration at half of the fitted maximal effect). The method in brief:
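Cytotoxicity counter screen: MDA-kb2 AR-luc cells, compound + R1881, 16 h, 37C, 0% CO2; CellTiter-Fluor added at 15.5 h, fluorescence read after 30 min.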

The target of assay [18] is Androgen receptor (Homo sapiens) (UniProt P10275). Put plainly: qHTS assay to identify small molecule antagonists of the androgen receptor (AR) signaling pathway using the MDA cell line (AID 743042; further: nearly all actives have a fitted effect of over 55% in size; further: potency means the concentration at half of the fitted maximal effect). The method in brief:
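MDA-kb2 breast carcinoma cells carrying MMTV-luciferase (AR/GR responsive) were co-treated with compounds and the agonist R1881 for 16 h at 37C. Inhibition read as ONE-Glo luminescence; CellTiter-Fluor fluorescence measured in parallel for cytotoxicity.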

Assay [19] deals with Glucocorticoid receptor (Homo sapiens) (UniProt P04150). Put plainly: qHTS assay to identify small molecule antagonists of the glucocorticoid receptor (GR) signaling pathway (AID 720692; active means well fitted inhibition curve with a large enough effect in the signal ratio in the repeat runs, not every such curve was filed as active; the % refers to the signal ratio). The method in brief: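 GRE-bla HeLa line, dex-stimulated (5 nM final). Compound exposure 18 h, 37 C. Beta-lactamase FRET read after 2 h RT substrate.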
For assay [20], the target named is Androgen receptor (Homo sapiens) (UniProt P10275). Put plainly: qHTS assay to identify small molecule agonists of the androgen receptor (AR) signaling pathway (AID 743036; active means well fitted activation curve with a large enough effect in the signal ratio in the repeat runs, with a control signal flat, not every such curve was filed as active; the % refers to the signal ratio). The method in brief: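 Beta-lactamase under UAS control, stably integrated in HEK293 GripTite cells, reports receptor activation. After 16 h compound treatment, cells received FRET substrate for 2 h at room temperature before fluorescence reading.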
Androgen receptor (Homo sapiens), sequence (P10275 whole entry, looked up): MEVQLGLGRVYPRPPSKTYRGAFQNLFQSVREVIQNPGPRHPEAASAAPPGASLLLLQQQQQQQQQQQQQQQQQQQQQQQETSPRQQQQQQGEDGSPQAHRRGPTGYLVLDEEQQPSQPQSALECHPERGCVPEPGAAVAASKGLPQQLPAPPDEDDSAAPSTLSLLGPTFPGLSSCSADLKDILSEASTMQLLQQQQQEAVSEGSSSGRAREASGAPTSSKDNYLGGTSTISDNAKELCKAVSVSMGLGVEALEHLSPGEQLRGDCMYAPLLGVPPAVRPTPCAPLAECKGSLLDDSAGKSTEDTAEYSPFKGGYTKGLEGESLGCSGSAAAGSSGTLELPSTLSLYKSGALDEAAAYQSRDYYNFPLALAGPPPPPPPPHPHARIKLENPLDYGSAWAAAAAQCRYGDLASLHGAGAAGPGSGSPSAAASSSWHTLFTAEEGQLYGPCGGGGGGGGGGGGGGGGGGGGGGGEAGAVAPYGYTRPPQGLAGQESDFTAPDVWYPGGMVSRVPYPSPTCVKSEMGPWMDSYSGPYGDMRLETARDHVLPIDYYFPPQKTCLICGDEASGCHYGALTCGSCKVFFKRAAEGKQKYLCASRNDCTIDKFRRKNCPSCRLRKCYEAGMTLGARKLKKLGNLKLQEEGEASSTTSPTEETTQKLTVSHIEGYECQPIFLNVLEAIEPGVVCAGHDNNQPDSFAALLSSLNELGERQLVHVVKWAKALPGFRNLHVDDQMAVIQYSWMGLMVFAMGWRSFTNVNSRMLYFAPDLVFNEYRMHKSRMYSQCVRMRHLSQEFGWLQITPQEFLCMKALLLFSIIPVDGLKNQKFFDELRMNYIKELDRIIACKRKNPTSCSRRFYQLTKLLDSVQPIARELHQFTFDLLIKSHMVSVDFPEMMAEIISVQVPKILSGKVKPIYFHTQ

Glucocorticoid receptor (Homo sapiens), sequence (P04150 whole entry, looked up): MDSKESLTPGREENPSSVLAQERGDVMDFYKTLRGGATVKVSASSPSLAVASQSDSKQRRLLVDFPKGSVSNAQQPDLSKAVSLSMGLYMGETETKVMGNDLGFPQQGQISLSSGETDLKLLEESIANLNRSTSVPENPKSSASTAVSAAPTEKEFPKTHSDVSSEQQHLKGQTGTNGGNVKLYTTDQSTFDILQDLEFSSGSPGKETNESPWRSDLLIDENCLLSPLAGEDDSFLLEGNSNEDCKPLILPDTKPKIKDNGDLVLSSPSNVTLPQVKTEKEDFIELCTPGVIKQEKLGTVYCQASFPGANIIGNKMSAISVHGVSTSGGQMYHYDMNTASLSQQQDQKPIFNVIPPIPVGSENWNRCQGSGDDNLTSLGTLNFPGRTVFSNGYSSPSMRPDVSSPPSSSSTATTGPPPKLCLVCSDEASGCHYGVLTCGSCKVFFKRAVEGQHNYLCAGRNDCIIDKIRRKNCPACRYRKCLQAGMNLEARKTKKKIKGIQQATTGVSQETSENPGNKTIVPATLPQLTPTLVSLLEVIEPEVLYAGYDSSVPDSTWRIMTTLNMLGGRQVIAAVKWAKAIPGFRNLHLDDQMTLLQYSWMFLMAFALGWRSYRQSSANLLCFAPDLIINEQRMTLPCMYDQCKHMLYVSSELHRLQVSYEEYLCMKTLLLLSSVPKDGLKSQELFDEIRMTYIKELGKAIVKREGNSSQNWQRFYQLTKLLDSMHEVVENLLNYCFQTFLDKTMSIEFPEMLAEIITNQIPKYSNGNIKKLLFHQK

`CCC(C)(C)C(=O)O[C@H]1C[C@@H](C)C=C2C=C[C@H](C)[C@H](CC[C@@H]3C[C@@H](O)CC(=O)O3)[C@H]21`: the Potency entry in assay [1], in assay [2], in [3], in [6], in [7] and in [9] was “inactive” each time. Further, the Potency result in [13] and in assay [14] was “inactive” throughout. Moreover, the result in [4] and in assay [5] was inactive. The Potency is 6.44 µM (active) and inactive in assay [8]; 2.17 µM (active) in [10]; 154 nM (active) in assay [11]; 1.09 µM (active) in assay [12].
With `Oc1c(Cl)cc(Cl)c(Cl)c1Cc1c(O)c(Cl)cc(Cl)c1Cl`, the Potency entry in assay [1], in assay [2], in assay [3], in assay [6], in assay [7] and in assay [15] was “inactive” throughout. Also, the compound was classed as inactive in assay [4] and in assay [5]. For the same compound, the Potency was 1.69 µM (active) and 21.8 µM (active) and 19.5 µM (active) in assay [9]; 5.96 µM (active) and 3.05 µM (active) and 4.33 µM (active) in assay [10]; 5.96 µM (active) and 3.05 µM (active) and 3.86 µM (active) in assay [11]; 8.41 µM (active) and 3.05 µM (active) and 3.86 µM (active) in assay [12]; 9.52 µM (active) and 1.54 µM (active) and 1.74 µM (active) in assay [13]; 10.7 µM (active) and 1.74 µM (active) in [16]. The Potency in assay [17] was 13.3 µM (active) and 17.2 µM (active) and 19.3 µM (active); in assay [18] it was 13.3 µM (active) and 2.16 µM (active) and 5.45 µM (active); in assay [14] it was 26.6 µM (active) and 9.66 µM (active) and 24.3 µM (active).
`Cc1ccnc2c1NC(=O)c1cccnc1N2C1CC1`: the Potency result in [1], in [2], in [3], in assay [6], in [7] and in [8] was “inactive” throughout. The Potency result in assay [19], in assay [9], in assay [10], in assay [12], in assay [13] and in [17] was “inactive” each time. In [14], the Potency entry was “inactive”. For the same compound, the call in assay [4] and in [5] was inactive.
In the case of `O=c1n(CC2CO2)c(=O)n(CC2CO2)c(=O)n1CC1CO1` (stereo unspecified), the Potency entry in assay [1], in [2], in assay [3], in [6], in [7] and in [15] was “inactive” in each case. In addition, the Potency result in assay [9], in [13] and in assay [17] was “inactive” throughout. Further, the result in assay [4] and in assay [5] was inactive. Besides, the Potency in [10] was 376 nM (active) and 193 nM (active); in assay [12], 944 nM (active) and 217 nM (active); in [14], 12.1 µM (active) and 27.3 µM (active).
With `C1COC(NC(C2CC2)C2CC2)=N1`, the Potency result in assay [1], in assay [2], in [3], in assay [6], in assay [7] and in assay [9] was “inactive” each time. In addition, the Potency result in assay [10] is “inactive”. The compound was called inactive in [4] and in assay [5].
Consider `OCC(CO)N[C@H]1C[C@](O)(CO)[C@@H](O)[C@H](O)[C@H]1O`, for which the Potency entry in assay [1], in [2], in [3], in [6], in assay [7] and in assay [8] was “inactive” throughout. Besides, the Potency entry in assay [19], in assay [9], in [10], in assay [12], in assay [13] and in [16] was “inactive” each time. Besides, the Potency result in assay [20], in [18] and in assay [14] was “inactive” throughout. Also, the call in [4] and in [5] was inactive.
`CCCCN(CCO)CCCC`: the Potency entry in assay [1], in [2], in [3], in assay [6], in assay [7] and in assay [15] was “inactive” each time. For the same compound, the Potency result in [9], in assay [10], in assay [11], in [12], in [13] and in assay [17] was “inactive” in each case. Further, the Potency entry in assay [14] is “inactive”. The outcome in [4] and in [5] was inactive.
